Measurements: PMC5540273 (PLoS ONE, 2017)

Experiments:
Conditions in all cases: concentration: 1 μM,replicates: in singlicate; n = 1
PCTK2 = test system: T1, PCTK2
T1 construct: gene CDK17

PCTK3 = test system: T2, PCTK3
T2 construct: gene CDK18

PDGFRA = test system: PDGFRA
PDGFRB = test system: PDGFRB
PDPK1 = test system: PDPK1
PFTAIRE2 = test system: PFTAIRE2
PFTK1 = test system: T3, PFTK1
T3 construct: gene CDK14

PHKG1 = test system: PHKG1
PHKG2 = test system: PHKG2
PIK3C2B = test system: PIK3C2B
PIK3C2G = test system: PIK3C2G
PIK3CA = test system: PIK3CA
PIK3CB = test system: PIK3CB
PIK3CD = test system: PIK3CD
PIK3CG = test system: PIK3CG
PIK4CB = test system: T4, PIK4CB
T4 construct: gene PI4KB

PIKFYVE = test system: PIKFYVE
PIM1 = test system: PIM1
PIM2 = test system: PIM2
PIM3 = test system: PIM3
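Further: KINOMEscan kinase panel screen.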

Compound | %Inh (PCTK2) | %Inh (PCTK3) | %Inh (PDGFRA) | %Inh (PDGFRB) | %Inh (PDPK1) | %Inh (PFTAIRE2) | %Inh (PFTK1) | %Inh (PHKG1) | %Inh (PHKG2) | %Inh (PIK3C2B) | %Inh (PIK3C2G) | %Inh (PIK3CA) | %Inh (PIK3CB) | %Inh (PIK3CD) | %Inh (PIK3CG) | %Inh (PIK4CB) | %Inh (PIKFYVE) | %Inh (PIM1) | %Inh (PIM2) | %Inh (PIM3)
C[C@@H]1CNc2c(sc3ccc4nc(-c5ccncc5)ccc4c23)C(=O)N1 | 6% | 0% | 72% | 56% | 0% | 0% | 0% | 39% | 55% | 0% | 2% | 0% | 0% | 0% | 0% | 0% | 52% | 44% | 69% | 93.1%
C[C@@H](Oc1cc(-n2cnc3cc(-c4cnn(C)c4)ccc32)sc1C(N)=O)c1ccccc1Cl [GSK580432] | 0% | 19% | 84% | 99.8% | 75% | 7% | 7% | 0% | 47% | 0% | 0% | 0% | 0% | 32% | 24% | 0% | 61% | 20% | 0% | 18%
Cn1cc(-c2cccc3c(N)c(C(N)=O)nnc23)cn1 | 2% | 5% | 12% | 10% | 2% | 6% | 0% | 10% | 0% | 0% | 26% | 0% | 0% | 20% | 18% | 16% | 0% | 0% | 0% | 0%
Cn1ccc2ncnc(Oc3ccc(NC(=O)Nc4cncc(C(F)(F)F)c4)c(Cl)c3)c21 | 0% | 0% | 98.2% | 100% | 26% | 0% | 0% | 0% | 9% | 0% | 0% | 0% | 0% | 0% | 0% | 0% | 0% | 3% | 1% | 0%
CN1CCN(CCCNc2nccc(-c3c(-c4ccc(F)cc4)nn4cc(C(N)=O)ccc34)n2)CC1 [GW622475] | 20% | 12% | 0% | 63% | 0% | 33% | 11% | 14% | 26% | 8% | 0% | 0% | 0% | 0% | 0% | 0% | 94.2% | 25% | 0% | 8%
CSc1nccc(-c2c(-c3ccc(F)cc3)ncn2CCCN2CCOCC2)n1.Cl [SB-217146] | 0% | 0% | 0% | 12% | 10% | 0% | 0% | 11% | 0% | 0% | 0% | 17% | 0% | 0% | 0% | 5% | 14% | 35% | 0% | 9%
CC(C)c1nc(-c2cccc(NS(=O)(=O)c3ccccc3)c2)c(-c2ccnc(Nc3ccc4c(c3)CN(C)CC4)n2)s1 [GSK1649598] | 100% | 100% | 91.2% | 100% | 0% | 85% | 78% | 0% | 45% | 20% | 0% | 10% | 11% | 25% | 4% | 33% | 56% | 28% | 0% | 18%
COc1cc2c(Nc3ccc(NC(=O)c4ccccc4)cc3)ncnc2cc1OCCCN1CCOCC1 [GSK301329] | 0% | 28% | 24% | 55% | 0% | 10% | 12% | 0% | 0% | 0% | 0% | 0% | 0% | 0% | 0% | 0% | 0% | 0% | 0% | 0%
COc1cccc(OC)c1C(=O)Nc1cccc(-c2nn3ccccc3c2-c2ccnc(Nc3cccc(F)c3)n2)c1 [GSK361065] | 0% | 3% | 0% | 90.2% | 4% | 2% | 3% | 1% | 2% | 0% | 24% | 0% | 0% | 1% | 0% | 0% | 42% | 10% | 0% | 13%
Cl.Nc1n[nH]c2cc(-c3ccccn3)ccc12 [GSK2189892] | 13% | 0% | 0% | 16% | 0% | 5% | 6% | 0% | 0% | 0% | 0% | 0% | 0% | 0% | 0% | 0% | 0% | 0% | 0% | 0%
Cc1n[nH]c2cc(Nc3ccnc(Nc4cccc(CN5CCOCC5)c4)n3)ccc12 [GW682569] | 12% | 8% | 75% | 95.4% | 0% | 7% | 20% | 0% | 0% | 0% | 0% | 3% | 7% | 9% | 6% | 81% | 23% | 0% | 0% | 0%
Cn1ccc2ncnc(Oc3ccc(NC(=O)Nc4cccc(C(F)(F)F)c4)c(F)c3)c21 | 17% | 1% | 99.1% | 100% | 17% | 0% | 0% | 18% | 0% | 0% | 0% | 0% | 0% | 0% | 0% | 0% | 13% | 19% | 0% | 8%
O=C(Nc1cccc(C(F)(F)F)c1)c1cccc(Oc2ccc3nccn3n2)c1 | 0% | 0% | 98.5% | 99.9% | 13% | 0% | 0% | 33% | 0% | 99.3% | 13% | 98.1% | 0% | 17% | 94.2% | 39% | 0% | 0% | 7% | 0%
CS(=O)(=O)c1cccc(CNc2nc(Nc3ccc4c(c3)[C@@H]3C[C@@H]4CNC3=O)ncc2C(F)(F)F)c1 | 0% | 0% | 9% | 73% | 0% | 18% | 0% | 0% | 0% | 0% | 0% | 0% | 0% | 0% | 0% | 0% | 24% | 0% | 0% | 0%
Cc1ccc(Nc2ccnc(Nc3ccc4c(c3)CS(=O)(=O)C4)n2)cc1O.Cl [GW579362] | 35% | 16% | 92.8% | 100% | 38% | 15% | 27% | 0% | 1% | 4% | 42% | 2% | 0% | 0% | 31% | 67% | 0% | 29% | 0% | 5%
COc1cc(Nc2nccc(N3CCC(NC(=O)c4cccc(C#N)c4)C3)n2)cc(OC)c1OC (stereo not drawn) [GSK1379751] | 0% | 0% | 0% | 70% | 0% | 0% | 3% | 0% | 0% | 0% | 0% | 0% | 0% | 0% | 0% | 3% | 9% | 0% | 0% | 0%
CC(C(=O)NC1CCN(c2ccnc(Nc3ccc(F)cc3)n2)C1)c1ccc(Cl)cc1 (stereo not drawn) [GSK1379713] | 0% | 12% | 3% | 7% | 0% | 24% | 2% | 0% | 0% | 0% | 0% | 0% | 0% | 15% | 0% | 0% | 9% | 9% | 0% | 0%
CCNCC(Cc1ccccc1)NC(=O)c1cc(Br)c(-c2ccnc3[nH]ccc23)s1.Cl.Cl (stereo not drawn) [GSK1383280] | 15% | 0% | 51% | 75% | 0% | 0% | 21% | 27% | 20% | 0% | 0% | 0% | 0% | 0% | 0% | 12% | 0% | 22% | 0% | 5%
O=C(Nc1ccccc1)c1cccc(Oc2ccc3nccn3n2)c1 | 0% | 38% | 66% | 99.3% | 0% | 0% | 38% | 15% | 0% | 0% | 6% | 0% | 0% | 11% | 0% | 68% | 0% | 0% | 5% | 0%
Cc1cccc(-c2nc(Nc3ccncc3)c3sccc3n2)n1 [GW869641] | 0% | 0% | 36% | 27% | 7% | 5% | 0% | 0% | 5% | 29% | 40% | 33% | 28% | 46% | 23% | 31% | 86% | 27% | 3% | 13%
CS(=O)(=O)Nc1ccc(-c2ccnc3[nH]ccc23)cc1 [GSK993273] | 0% | 0% | 1% | 61% | 0% | 16% | 16% | 2% | 13% | 0% | 3% | 0% | 0% | 8% | 7% | 10% | 0% | 28% | 0% | 12%
